Structures are written as SMILES.

The first test relates to Trypanosoma cruzi. Description: Trypanosoma cruzi phosphomannomutase and mannose-1-phosphate guanylyltransferase assay. It is filed as functional. Further details: scale not given: direction of the effect not stated beside the values. The settings on record: 10 µM.
On to `Cc1cc(C2CCCN(C(=O)c3cnn(C)c3)C2)ccn1` (stereo not drawn), for which the Percent Effect amounted to 5.93%.

`COC(=O)N1CCCN(C(=O)NCc2ccc(Cl)s2)CC1`: the Percent Effect was 0.308%.

As to `NC(=O)CN1CCCN(C(=O)c2ccn(-c3ccccc3)n2)CC1`, the Percent Effect is 1.26%.

Take `CCc1nnc(CN2CCN(C(=O)c3cc4ccccc4[nH]3)CC2)o1`: the Percent Effect was 8.91%.

Regarding `Cn1ncc2c(=O)[nH]c(CN3CCC(Cc4ccccc4)CC3)nc21`, the Percent Effect worked out at 8.87%.

For `COCCN1C(=O)CO[C@H]2CN(Cc3c[nH]nc3-c3ccccc3)C[C@@H]21`, the Percent Effect worked out at 2.77%.

As for `CC(C(N)=O)S(=O)(=O)Cc1cc(Cl)c2c(c1)OCO2` (stereo not drawn), the Percent Effect is -3.83%.

As for `COc1ccc2cc(C(=O)N3CCCCC3CC(N)=O)[nH]c2c1` (stereo not drawn), the Percent Effect is -0.187%.

As to `CC(C)c1nccn1C1CCCN(C(=O)c2cnc[nH]2)C1` (stereo not drawn), the Percent Effect was determined as 5.32%.

As to `COc1ccc(C(=O)N2CCC(Nc3ccc(C)nn3)CC2)c(F)c1`, the Percent Effect is -4.21%.

Regarding `O=C(c1cnco1)N1C[C@@H]2CC[C@H](Oc3ccccc3F)[C@@H]2C1`, the Percent Effect is -3.16%.

For `CN(C)C(=O)Cc1nc(CN2CCOC(Cn3cccn3)C2)cs1` (stereo not drawn), the Percent Effect is -1.46%.

For `Cc1ccoc1-c1nnc(CNCCn2cccn2)o1`, the Percent Effect turned out to be 3.12%.

On to `O=C(NCc1cnc2n1CCN(Cc1ccsc1)CC2)C1CCC1`, for which the Percent Effect stood at 0.293%.

As for `Cc1ccc(C2CCCCCN2Cc2cn(C)nc2C)s1` (stereo not drawn), the Percent Effect came out at 1.48%.

With `Cc1cccc(COC[C@H]2CC[C@H]3[C@H](CCN3C(=O)CC3CC3)O2)n1`, the Percent Effect is -1.57%.

As to `CC(Cn1cccn1)NC(=O)N(C)Cc1ccc(Cl)s1` (stereo not drawn), the Percent Effect was 7.27%.

For the compound `Fc1ccc(-c2nnc(CN3CCOC(Cn4cncn4)C3)o2)cc1` (stereo not drawn), the Percent Effect is -2.62%.

As for `CCc1noc(C2CCCCN2C(=O)c2nnc3ccccc3n2)n1` (stereo not drawn), the Percent Effect is 3.54%.

The target of another test is T1, Arginase-2, mitochondrial (Homo sapiens) (UniProt P78540).
T1 sequence (whole entry): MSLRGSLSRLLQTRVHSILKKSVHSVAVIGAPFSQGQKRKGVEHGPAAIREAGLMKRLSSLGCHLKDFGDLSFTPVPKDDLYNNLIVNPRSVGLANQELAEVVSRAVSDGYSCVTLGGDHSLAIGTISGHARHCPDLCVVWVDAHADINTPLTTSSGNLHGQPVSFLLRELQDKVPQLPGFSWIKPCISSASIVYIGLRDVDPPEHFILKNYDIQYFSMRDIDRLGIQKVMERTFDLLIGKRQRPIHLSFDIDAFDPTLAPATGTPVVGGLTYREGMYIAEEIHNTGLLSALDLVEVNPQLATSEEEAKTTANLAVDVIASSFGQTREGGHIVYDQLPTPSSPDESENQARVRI
Kind of test: in vitro enzyme assay to detect the production of urea directly proportional to the activity of Arginase II. Set-up: scale not given: in the data most compounds retested in dose-response had high values. The settings on record: 33.3 µM. It is filed as functional.
`CNC(=O)C1CCN(C(=O)c2ccn(-c3ccc(F)cc3)n2)CC1`: the Percent Effect worked out at 2.77%.

Consider `COc1cccc([C@@H]2CN(C(=O)c3ccc(C)cc3O)C[C@H]2C(=O)O)c1`, for which the Percent Effect was found to be 40.9%.

Turning to `O=C(Cc1cccc(F)c1)NCCNCc1ccco1`, the Percent Effect is -2.13%.

Take `Cc1ncsc1C(=O)NC1CCN(CC(=O)NCc2ccccc2)CC1`: the Percent Effect was -1.8%.

On to `CCN1CC(C(=O)N(C)Cc2ccon2)CC1=O` (stereo not drawn), for which the Percent Effect was -2.73%.

`COCc1c(C(=O)O)nnn1Cc1cccc(C(F)(F)F)c1`: the Percent Effect was -8.98%.

On to `O=C(NCC(O)c1cccc(F)c1)c1cccnc1O` (stereo not drawn), for which the Percent Effect was -4.79%.

For `Cc1nc(CN2CCOC(Cn3cncn3)C2)nc2ccccc12` (stereo not drawn), the Percent Effect is -1.05%.

As for `CCc1nnc2n1CCN(C(=O)CN(C)Cc1ccccc1)C2`, the Percent Effect came to 2.16%.

Consider `CCn1nc(C)c(CNC(=O)c2cn(CCC3CCCCN3)nn2)c1C` (stereo not drawn), for which the Percent Effect is 5.21%.

As for `CCS(=O)(=O)Nc1ccc(C(=O)NCCCN2CCCC2)cc1`, the Percent Effect came out at 0%.

Turning to `COc1cccc(CN(C)C(=O)CSc2ccc3c(c2)OCCO3)c1`, the Percent Effect is -2.37%.

In the case of `CC(C)c1cnc(CNc2c(F)cccc2-n2cccn2)o1`, the Percent Effect came out at 12.4%.

With `O=S(=O)(Cc1ccccc1F)NCCCN1CCCCC1`, the Percent Effect was -1.04%.

Regarding `CN(C)S(=O)(=O)N1CC[C@@H]2CN(Cc3cnn(C)c3)C[C@@H]2C1`, the Percent Effect is 0.645%.

`CN(C(=O)Cc1ccc2c(c1)OCCO2)C1CCCC1`: the Percent Effect was -7.1%.

As to `C1CC(NCc2nc(C3CC3)no2)CN(Cc2noc(C3CC3)n2)C1` (stereo not drawn), the Percent Effect is -12.4%.

For `COCCN1C[C@@H]2CCCO[C@@H]2[C@H](NC(=O)c2cnccn2)C1`, the Percent Effect was -45.3%.

For `Cc1nc2cc(C(=O)N3CCCC(n4cncn4)C3)ccc2n1C` (stereo not drawn), the Percent Effect was -0.924%.

For `Cc1ccc(CN2CC(C(=O)N3CCCC3)C3(CCOCC3)C2)s1` (stereo not drawn), the Percent Effect was -54.3%.

As for `Cc1cc(C2CCCN(C(=O)c3cnn(C)c3)C2)ccn1` (stereo not drawn), the Percent Effect is -0.696%.

For `COC(=O)N1CCCN(C(=O)NCc2ccc(Cl)s2)CC1`, the Percent Effect was -4.09%.

For `NC(=O)CN1CCCN(C(=O)c2ccn(-c3ccccc3)n2)CC1`, the Percent Effect turned out to be 9.71%.

For `CCc1nnc(CN2CCN(C(=O)c3cc4ccccc4[nH]3)CC2)o1`, the Percent Effect was -1.47%.

Consider `Cn1ncc2c(=O)[nH]c(CN3CCC(Cc4ccccc4)CC3)nc21`, for which the Percent Effect was 3.6%.

As to `COCCN1C(=O)CO[C@H]2CN(Cc3c[nH]nc3-c3ccccc3)C[C@@H]21`, the Percent Effect is -5.8%.

For `CC(C(N)=O)S(=O)(=O)Cc1cc(Cl)c2c(c1)OCO2` (stereo not drawn), the Percent Effect amounted to 7.91%.

Consider `COc1ccc2cc(C(=O)N3CCCCC3CC(N)=O)[nH]c2c1` (stereo not drawn), for which the Percent Effect was -3.56%.

Take `CC(C)c1nccn1C1CCCN(C(=O)c2cnc[nH]2)C1` (stereo not drawn): the Percent Effect amounted to 0.719%.

With `COc1ccc(C(=O)N2CCC(Nc3ccc(C)nn3)CC2)c(F)c1`, the Percent Effect turned out to be 2.8%.

Turning to `O=C(c1cnco1)N1C[C@@H]2CC[C@H](Oc3ccccc3F)[C@@H]2C1`, the Percent Effect is -2.09%.

Take `CN(C)C(=O)Cc1nc(CN2CCOC(Cn3cccn3)C2)cs1` (stereo not drawn): the Percent Effect was determined as 0%.

Turning to `Cc1ccoc1-c1nnc(CNCCn2cccn2)o1`, the Percent Effect came out at 1.52%.

Consider `O=C(NCc1cnc2n1CCN(Cc1ccsc1)CC2)C1CCC1`, for which the Percent Effect came to 3.72%.

(Values after ChEMBL document CHEMBL3988442, “University of Dundee, Small-Polar-MMV Screening Library” (2021).)
